Sa growth inh: S. aureus growth inhibition. S. aureus RN4220 growth, OD600, 20 h, 42 °C; active compounds read low. relative growth, % (test concentration not listed). 170,000 tested, 0.53% active. AID 720641;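 active = relative growth at most 50% at the other temperature and 20+ points below 30 °C, or under 10% at both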
S aureus helic: blocks Staphylococcus aureus DNA helicase; inhibition, % (concentration not given with the values); AID 485395; 120,000 tested, 0.05% active; purified S. aureus helicase, fluorescence unwinding assay; in the data active = inhibition above about 25%, passing the limit was not always enough
Of the large screens only hits and unclear results are named; the others gave an inactive call; ! = repeats disagree. The full list was thinned out, with hits kept by preference.

C=CCN(CC=C)S(=O)(=O)c1ccc(C(=O)Nc2nnc(-c3cc(C)ccc3C)o2)cc1	Sa growth inh 1.7
Cc1onc(-c2ccccc2Cl)c1C(=O)NC1=NCCS1	none
CC(=O)N1C(c2ccccc2)SC(C)(C)C1C(=O)O (stereo unspecified)	none (no result: S aureus helic)
O=C(OCc1nc2ccsc2c(=O)[nH]1)c1ccc(N2CCCC2=O)cc1	none
CCN(CC)C(=O)c1sc(NC(=S)N(C)Cc2cn(CC)nc2C)c(C(=O)OC)c1C	Sa growth inh 0.8
NC1CCN(c2nc3c(cc2F)c(=O)c(C(=O)O)cn3-c2ccc(F)cc2F)C1 (stereo unspecified)	Sa growth inh -1.0 (no result: S aureus helic)
O=S(=O)(c1cccc2nonc12)N1CCCN(c2nccc(C(F)(F)F)n2)CC1	none (no result: S aureus helic)
NC1CCN(c2c(F)cc3c(=O)c(C(=O)O)cn(C4CC4)c3c2Cl)C1 (stereo unspecified)	Sa growth inh -0.9 (no result: S aureus helic)
Cc1ccc(N2C(=O)CS(=O)(=O)C23C(=O)N(Cc2ccc(Cl)cc2)c2ccccc23)cc1C (stereo unspecified)	none (no result: S aureus helic)
COc1cccc(NC(=O)Cn2ccc3c(OC)cccc3c2=O)c1	none
C/C(=N\O)c1cc(-c2ccccc2)no1	Sa growth inh -0.7 (no result: S aureus helic)
CN(Cc1ccccc1)Cc1cc(=O)n2nc(C3CC3)sc2n1	none
CC[C@H]1OC(=O)[C@H](C)[C@@H](O[C@H]2C[C@@](C)(OC)[C@@H](O)[C@H](C)O2)[C@H](C)[C@@H](O[C@@H]2O[C@H](C)C[C@H](N(C)C)[C@H]2O)C(C)(O)C[C@@H](C)CN(C)[C@H](C)[C@@H](O)[C@]1(C)O (stereo partly specified)	Sa growth inh -0.4 (no result: S aureus helic)
NS(=O)(=O)c1ccc(CNS(=O)(=O)c2ccccc2)cc1	none (no result: S aureus helic)
CCOc1nnc(NS(=O)(=O)c2ccc(N=Cc3ccccc3O)cc2)s1	Sa growth inh 7.8
COc1cc(OC)cc(-c2nnc(NC(=O)c3ccc(S(=O)(=O)N4COCC4(C)C)cc3)o2)c1	Sa growth inh 1.0
CC1CCCCC1NC(=O)CN1CCC(NC(=O)Nc2ccccc2)CC1 (stereo unspecified)	none
CSc1nc2scc(-c3cccs3)c2c(=O)n1CC(C)C	none
Cc1ccc(CSc2nc(-c3cccs3)ccc2C#N)cc1	none (no result: S aureus helic)
CC1CCCCN1C(=O)Nc1c[nH]c2ccccc12 (stereo unspecified)	Sa growth inh 2.7
CC1Cc2cc(S(=O)(=O)N(C)CC(=O)NCc3ccccc3)ccc2N1C(=O)C1CC1 (stereo unspecified)	none
CN(CC1COc2ccccc2O1)C(=O)/C=C/c1cccs1 (stereo unspecified)	none
CCC(N)c1ccc(C)cc1 (stereo unspecified)	none
COc1ccc(NC(=O)c2sc(=S)n3c2[nH]c(=O)c2ccccc23)cc1	none
N#Cc1c(N)sc2c1CCN(c1nc(CN3CCOCC3)nc3scc(-c4cccs4)c13)C2	none
COc1ccc(-c2ncnn2-c2cccc(Cl)c2)cc1OC	none
COc1ccc2c(CC(=O)OCC(=O)N3c4ccccc4CC3C)coc2c1 (stereo unspecified)	none
O=C(O)CCC(=O)OC[C@@H](NC(=O)C(Cl)Cl)[C@H](O)c1ccc([N+](=O)[O-])cc1	none (no result: S aureus helic)
O=c1c2ccccc2nc(-c2ccccc2)n1C1CCS(=O)(=O)C1 (stereo unspecified)	none
CN(C)CCc1cc2c(c3c1ccc1ccccc13)OCO2	S aureus helic 45
COc1ccc(-c2nc(N)sc2-c2ccccc2)cc1	none (no result: Sa growth inh)
CN(Cc1ccccc1)S(=O)(=O)c1ccc(C(=O)Nc2nnc(-c3ccco3)o2)cc1	none
O=C(NCCN1CCOCC1)Nc1c[nH]c2ccccc12	Sa growth inh 3.2
COC(=O)c1c2c(n3ccc(C)cc13)C(=O)c1ccccc1C2=O	Sa growth inh 7.5
O=C(COC(=O)c1ccc(Cl)cc1)NC1CC1	none
O=C(c1ccc2c(c1)CCCC2)N1CCN(c2ccccc2)CC1	none (no result: Sa growth inh)
CN(c1ccccc1)S(=O)(=O)c1ccc(C(=O)O)cc1	none
COC(=O)c1sccc1N	none
CCCCc1ccc(Nc2cc(C)nc(-n3nc(C)cc3C)n2)cc1	none (no result: S aureus helic)
N#C/C(=C\c1ccc(N2CCCC2)o1)c1ccccc1	none
CCN1CCN(c2ccc(Nc3ccnc4cc5ccccc5cc34)cc2)CC1	S aureus helic 48
C=C(NC(=O)C(=C)NC(=O)c1csc(C2=NC3c4csc(n4)C4NC(=O)c5csc(n5)C(C(C)(O)C(C)O)NC(=O)C5CSC(=N5)C(=CC)NC(=O)C(C(C)O)NC(=O)c5csc(n5)C3(CC2)NC(=O)C(C)NC(=O)C(=C)NC(=O)C(C)NC(=O)C(C(C)CC)NC2C=Cc3c(C(C)O)cc(nc3C2O)C(=O)OC4C)n1)C(N)=O (stereo unspecified)	Sa growth inh -1.0 (no result: S aureus helic)
N#Cc1ccc(CSc2nc(-c3cccs3)c3c(c2C(=O)O)CCCC3)cc1	Sa growth inh 0.1
Cn1nc(C(F)(F)F)cc1OC(=O)c1cccs1	none (no result: S aureus helic)
FC(F)(F)c1ccccc1/C=N\N1CCN(c2ccccc2)CC1	none
CO[C@H]1C=CO[C@@]2(C)Oc3c(C)c(O)c4c(O)c(c5c(c4c3C2=O)NC2(CCN(CC(C)C)CC2)N=5)=NC(=O)C(C)=CC=C[C@H](C)[C@H](O)[C@@H](C)[C@@H](O)[C@@H](C)[C@H](OC(C)=O)[C@@H]1C	Sa growth inh 0.6 (no result: S aureus helic)
COc1ccc(OC)c(NC(=O)CN(C)S(=O)(=O)c2ccc(C(=O)N3CCOCC3)s2)c1	none (no result: S aureus helic)
Oc1ccc(N=Cc2ccccc2O)cc1	none
CCC(=O)Nc1nnc(-c2ccco2)o1	none
CN(C)c1nc(Cl)nc(NCCCC(=O)O)n1	none
CC(C)c1nc2ccccc2n1C(=O)c1ccccc1C(=O)O	none
Cc1cc(N2CCCC2)nc(-n2nc(C)cc2C)n1	Sa growth inh 7.7
O=C1C=C(Cc2ccc(F)cc2)C(=O)c2ccccc21	Sa growth inh 0.2
COc1cc(OC)cc(-c2nnc(NC(=O)c3ccc(S(=O)(=O)N(C)c4ccccc4)cc3)o2)c1	Sa growth inh -0.1
COc1ccc(C(=O)N2CCc3cc(OC)c(OC)cc3C2C)cc1 (stereo unspecified)	none (no result: S aureus helic)
O=c1oc2ccccc2c(O)c1C=Nc1ccccc1	none
CN(C1CCCCC1)S(=O)(=O)c1ccc(C(=O)Nc2ccccc2)cc1	none (no result: Sa growth inh)
NNc1nc(NN)nc(Nc2cccc(C(F)(F)F)c2)n1	none
O=c1[nH]c(CN2CCCC2)nc2scc(-c3ccc(Cl)cc3)c12	none
CCN(CC)S(=O)(=O)c1cc(C(=O)Oc2ccc3c(c2)OCO3)ccc1C	Sa growth inh 43.7
C=CCN(CC=C)S(=O)(=O)c1ccc(C(=O)Nc2nnc(COC)o2)cc1	none
CS(=O)(=O)N1CCNCC1	none
CCOC(=O)N1CCN(C(=O)CSc2ccc(C)cc2)CC1	none (no result: Sa growth inh)
C[n+]1ccc(/C=C/c2ccc3c(c2)OCO3)c2ccccc21	Sa growth inh 0.0
C=CCn1c(SCC(=O)N2CCCCC2C)nc2ccccc2c1=O (stereo unspecified)	none
O=C(Nc1cccnc1)OCC(F)(F)F	none
O=C(Nc1nnc(-c2cccs2)o1)c1ccccc1	none (no result: Sa growth inh)
CCc1[nH]c(=S)c(C#N)c(-c2ccccc2)c1C(=O)OC	none
O=C1N(CN2CCOCC2)c2ccccc2C12OCCO2	none
O=c1c2cc3c(cc2nc2sc(NCc4ccccc4)nn12)OCO3	none
Cc1c2oc3c(C)ccc(C(=O)N[C@@H]4C(=O)N[C@H](C(C)C)C(=O)N5CCC[C@H]5C(=O)N(C)CC(=O)N(C)[C@@H](C(C)C)C(=O)O[C@@H]4C)c3nc-2c(C(=O)N[C@@H]2C(=O)N[C@H](C(C)C)C(=O)N3CCC[C@H]3C(=O)N(C)CC(=O)N(C)[C@@H](C(C)C)C(=O)O[C@@H]2C)c(N)c1=O	Sa growth inh -0.6 (no result: S aureus helic)
Cn1c(O)c(N=N)c2ccccc21	none
CN(Cc1ccccc1)S(=O)(=O)c1ccc(NC(=O)c2nc(S(C)(=O)=O)ncc2Cl)cc1	Sa growth inh 6.2
COC(=O)C(C)NC(=O)c1cccnc1Cl (stereo unspecified)	none
CCc1oc2ccccc2c1C(=O)CCN1CCCCC1	Sa growth inh 41
O=C(Nc1nnc(-c2ccccc2)o1)c1ccccc1	Sa growth inh 0.0
c1ccc(-c2ccc(C(c3ccccc3)n3ccnc3)cc2)cc1 (stereo unspecified)	Sa growth inh 1.6 (no result: S aureus helic)
CCCCN1COc2ccc3c4c(oc3c2C1)C(=O)c1ccccc1C4=O	S aureus helic 51
Cc1ccc(C)c(-c2nnc(NC(=O)c3cccc(S(C)(=O)=O)c3)o2)c1	Sa growth inh 5.5
O=C(Cn1ncc(Cl)c(Cl)c1=O)Nc1ccc(Cl)cc1	none
N#Cc1c(N)[nH]c(=S)c(C(N)=O)c1-c1cccc(Br)c1	Sa growth inh 0.3
CCN(C(=O)Cc1c(C(=O)O)[nH]c2ccc(Cl)cc12)c1ccc(C)c(C)c1	none
O=C1C=C(Nc2ccccc2)C(=O)c2ccccc21	none

Screening results as filed in PubChem BioAssay.
